We go through 18 compounds from PubChem BioAssay (EPA / NIEHS).

SMILES strings stand for the structures. Where “and” joins values, the source holds several entries; their conditions need not be identical. Equal values may be shown once. Calls of active or inactive are those of the source. Rule for the calls: active = hit-call score of the fitted dose curve at least 0.9, where 1 is the maximum; inactive = score below 0.9.

Read-out in assay [1]: Interferon-gamma inducible Protein 10 (IP10), CXCL10 (gene 3627)
In words: BSK_BE3C_IP10: BioMAP Diversity Plus: BE3C Assay for Interferon-gamma inducible Protein 10 (IP10) Biomarker Activity (AID 2283034). To be noted: primary human bronchial epithelial cells; actives raise or lower the signal. In a few lines:
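Primary human bronchial epithelial cells, with IP-10 measured by ELISA 24 hours after chemical dosing. Bidirectional fit against DMSO; cytotoxicity checked by SRB total protein staining in parallel cultures.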

Read-out in assay [2]: Monokine induced gamma interferon (MIG), CXCL9 (gene 4283)
Kind of assay: BSK_BE3C_MIG: BioMAP Diversity Plus: BE3C Assay for Monokine induced gamma interferon (MIG) Biomarker Activity (AID 2283035). To be noted: primary human bronchial epithelial cells; actives raise or lower the signal. In a few lines: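 Primary human bronchial epithelial cells treated for 24 h; MIG levels measured by ELISA, fitted bidirectionally versus DMSO. Parallel SRB total-protein staining assessed cytotoxicity.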

Read-out in assay [3]: Transforming growth factor beta 1 (TGFb1), TGFB1 (gene 7040)
In words: BSK_BE3C_TGFb1: BioMAP Diversity Plus: BE3C Assay for Transforming growth factor beta 1 (TGFb1) Biomarker Activity (AID 2283036). To be noted: primary human bronchial epithelial cells; actives raise or lower the signal. The method, boiled down: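 Primary human bronchial epithelial cells dosed with chemical; TGF-b1 measured by ELISA 24 h after dosing. Bidirectional curve fitting against DMSO negative control; SRB total-protein staining in parallel cultures gauged cytotoxicity.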

Read-out in assay [4]: Plasminogen activator inhibitor-1 (PAI1), SERPINE1 (gene 5054)
In words: BSK_BE3C_PAI1: BioMAP Diversity Plus: BE3C Assay for Plasminogen activator inhibitor-1 (PAI1) Biomarker Activity (AID 2283037). To be noted: primary human bronchial epithelial cells; actives raise or lower the signal. In a few lines:
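Primary human bronchial epithelial cells (BE3C system) exposed 24 h; PAI-1 quantified by ELISA. Parallel sulforhodamine B staining of total protein flags cytotoxicity. Bidirectional fit versus DMSO.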

Read-out in assay [5]: urokinase plasminogen activator (uPA), PLAU (gene 5328)
In words: BSK_BE3C_uPA: BioMAP Diversity Plus: BE3C Assay for urokinase plasminogen activator (uPA) Biomarker Activity (AID 2283038).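 For outcome: uPA protein level quantified by ELISA in cell cultures; uPA read one day after compound addition.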 Conditions: primary human bronchial epithelial cells; actives raise or lower the signal. In a few lines:
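Primary human bronchial epithelial cells, uPA measured by ELISA 24 h after dosing. Bidirectional change relative to DMSO; cytotoxicity checked in parallel cultures by sulforhodamine B total-protein staining.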

Read-out in assay [6]: Urokinase-type plasminogen activator receptor (uPAR), PLAUR (gene 5329)
In words: BSK_BE3C_uPAR: BioMAP Diversity Plus: BE3C Assay for Urokinase-type plasminogen activator receptor (uPAR) Biomarker Activity (AID 2283039).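 For outcome: cells exposed to compound for one day before measurement.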 Conditions: primary human bronchial epithelial cells; actives raise or lower the signal. In a few lines:
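Primary human bronchial epithelial cells dosed for 24 h; uPAR quantified by ELISA with bidirectional fitting against DMSO. Overt cytotoxicity assessed in parallel cultures by SRB total-protein staining (0.1% SRB, 560 nm).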

Read-out in assay [7]: Interleukin-6 (IL6), IL6 (gene 3569)
Kind of assay: BSK_CASM3C_IL6: BioMAP Diversity Plus: CASM3C Assay for Interleukin-6 (IL6) Biomarker Activity for (AID 2283040). To be noted: primary human coronary artery smooth muscle cells; actives raise or lower the signal.

Read-out in assay [8]: Tissue plasminogen activator (tPA), PLAT (gene 5327)
Kind of assay: BSK_BE3C_tPA: BioMAP Diversity Plus: BE3C Assay for Tissue plasminogen activator (tPA) Biomarker Activity (AID 2283041).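 For outcome: tPA level quantified by ELISA one day after compound addition.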 To be noted: primary human bronchial epithelial cells; actives raise or lower the signal. The method, boiled down: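 Primary human bronchial epithelial cells in the BE3C system, exposed to compound for 24 h. tPA was quantified by ELISA; DMSO served as baseline, with gain or loss of signal fitted. Cytotoxicity checked in parallel cultures by SRB total-protein staining.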

Read-out in assay [9]: Interleukin-8 (IL8), CXCL8 (gene 3576)
In words: BSK_CASM3C_IL8: BioMAP Diversity Plus: CASM3C Assay for Interleukin-8 (IL8) Biomarker Activity (AID 2283042).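 Note: IL-8 protein level quantified by ELISA.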 Conditions: primary human coronary artery smooth muscle cells; actives raise or lower the signal.

Read-out in assay [10]: Human Leukocyte Antigen - DR isotype (HLADR), HLA-DRA (gene 3122)
In words: BSK_CASM3C_HLADR: BioMAP Diversity Plus: CASM3C Assay for Human Leukocyte Antigen - DR isotype (HLADR) Biomarker Activity (AID 2283043).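 Note: cell-surface HLA-DR protein level quantified by ELISA.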 Conditions: primary human coronary artery smooth muscle cells; actives raise or lower the signal.

For orientation: AC50 means the midpoint of the concentration-response curve, whichever way the signal moves. Consider `C=CC=CC=CCCCCC`, for which the AC50 in [1] and in assay [10] was 5 µM (active) in each case. For the same compound, the result in assay [2], in assay [3], in assay [4], in assay [5], in assay [6] and in assay [7] was inactive. The outcome in [8] and in assay [9] was inactive.
For the compound `CCCCC/C=C\C/C=C\CCCCCCCC(=O)OC`, the AC50 in assay [1] is 24.9 µM (active); in [2], 38.5 µM (active); in [7], 20 µM (active); in assay [10], 20 µM (active). The result in assay [3], in assay [4], in assay [5], in assay [6], in assay [8] and in assay [9] was inactive.
As to `O=C(Cl)c1cc(C(=O)Cl)cc(C(=O)Cl)c1`, the concentration at half-maximal activity (AC50) in assay [1] is 30.4 µM (active); in assay [2], 39.1 µM (active); in assay [4], 26.7 µM (active); in assay [5], 20 µM (active); in assay [6], 24.4 µM (active); in [7], 26.1 µM (active). Further, the AC50 is 31.8 µM (active) in [8], 30.3 µM (active) in assay [9] and 15.5 µM (active) in assay [10]. Also, in assay [3], the outcome was inactive.
As for `c1ccc2c(c1)ccc1cc3c(ccc4ccccc43)cc12`, the outcome in assay [1], in [2], in assay [3], in [4], in assay [5] and in [6] was inactive. The outcome in assay [7], in assay [8], in [9] and in [10] was inactive.
As to `CC(C)(c1cc(Br)c(OCCO)c(Br)c1)c1cc(Br)c(OCCO)c(Br)c1`, the concentration at half-maximal activity (AC50) in assay [1] is 4.54 µM (active). Further, the outcome in assay [2], in assay [3], in assay [4], in [5], in assay [6] and in [7] was inactive. Further, the outcome in assay [8], in assay [9] and in assay [10] was inactive.
For `O=c1c2ccccc2oc2ccccc12`, the outcome in [1], in assay [2], in [3], in [4], in assay [5] and in assay [6] was inactive. In addition, the result in [7], in [8], in [9] and in assay [10] was inactive.
For `C=C[Si](OC(C)=O)(OC(C)=O)OC(C)=O`, the result in [1], in assay [2], in [4], in assay [5], in [6] and in assay [7] was inactive. Besides, the outcome in assay [8], in assay [9] and in assay [10] was inactive.
As for `COc1ccc2nc(N)sc2c1`, the outcome in assay [1], in assay [2], in [3], in assay [4], in assay [5] and in assay [6] was inactive. Also, the result in [7], in assay [8], in assay [9] and in assay [10] was inactive.
`CC1OC1C1CCC2(C)OC2C1` (stereo not given): the result in assay [1], in assay [2], in assay [3], in [4], in assay [5] and in [6] was inactive. Moreover, the result in assay [7], in assay [8], in assay [9] and in assay [10] was inactive.
As to `O=C1CCCN1CCO`, the outcome in assay [1], in [2], in assay [4], in [5], in assay [6] and in assay [7] was inactive. For the same compound, the result in [8], in assay [9] and in assay [10] was inactive.
As to `CN1C(=O)N(C)C(O)C1O` (stereo not given), the result in assay [1], in assay [2], in [4], in assay [5], in assay [6] and in assay [7] was inactive. Further, the outcome in [8], in assay [9] and in [10] was inactive.
With `O=C(c1ccc(O)cc1)c1ccc(O)cc1O`, the result in [1], in assay [2], in [5], in assay [6], in assay [7] and in assay [8] was inactive. Moreover, the result in assay [9] and in assay [10] was inactive. Moreover, in assay [4], the concentration at half-maximal activity (AC50) was 13.2 µM (active) and 12.6 µM (active).
For the compound `CCO[Si](C)(OCC)OCC`, the outcome in assay [1], in assay [2], in assay [4], in assay [5], in assay [6] and in assay [7] was inactive. The result in [8], in [9] and in assay [10] was inactive.
Take `c1ccc2c(c1)ccc1ncccc12`: the result in assay [1], in [2], in assay [3], in assay [4], in [5] and in [6] was inactive. Besides, the outcome in assay [7], in assay [8], in [9] and in assay [10] was inactive.
Take `C=CC(=O)OCC(Br)CBr` (stereo not given): the concentration at half-maximal activity (AC50) in assay [1] was 23.3 µM (active); in assay [2], 31.4 µM (active); in [7] it was 26 µM (active); in assay [9], 30.4 µM (active); in assay [10], 11.1 µM (active). In addition, the outcome in assay [3], in [4], in [5], in assay [6] and in assay [8] was inactive.
`S=C(NC1CCCCC1)NC1CCCCC1`: the outcome in [1], in assay [2], in assay [3], in assay [4], in assay [5] and in assay [6] was inactive. In addition, the result in assay [7], in [8], in assay [9] and in [10] was inactive.
Consider `O=Nc1ccc(O)cc1`, for which the outcome in assay [1], in [2], in assay [3], in assay [4], in [5] and in [6] was inactive. The result in assay [7], in [8], in assay [9] and in [10] was inactive.
`CCCCC(CC)COC(=O)c1ccccc1O` (stereo not given): the outcome in assay [1], in assay [2], in assay [3], in [4], in [5] and in assay [6] was inactive. Also, the result in [7], in assay [8], in [9] and in assay [10] was inactive.
